# Rows were chosen to be rich in hits. Some 5.8% of all compounds tested hit in one or more screens of this group.
# FLuc inh: blocks Photinus pyralis firefly luciferase activity; purified firefly luciferase, luminescence, 8 min; Potency, µM (doses to about 57.1 µM), for the others: at the top dose activity change, negative = inhibition, hits mostly inhibitors; 72,000 compounds, 2.2% hits; AID 411; also: % is scaled to controls: 0 for no effect and ±100 for the full control effect; nearly all actives have a fitted effect of over 40% in size
# Target sequence (P08659 whole entry, looked up): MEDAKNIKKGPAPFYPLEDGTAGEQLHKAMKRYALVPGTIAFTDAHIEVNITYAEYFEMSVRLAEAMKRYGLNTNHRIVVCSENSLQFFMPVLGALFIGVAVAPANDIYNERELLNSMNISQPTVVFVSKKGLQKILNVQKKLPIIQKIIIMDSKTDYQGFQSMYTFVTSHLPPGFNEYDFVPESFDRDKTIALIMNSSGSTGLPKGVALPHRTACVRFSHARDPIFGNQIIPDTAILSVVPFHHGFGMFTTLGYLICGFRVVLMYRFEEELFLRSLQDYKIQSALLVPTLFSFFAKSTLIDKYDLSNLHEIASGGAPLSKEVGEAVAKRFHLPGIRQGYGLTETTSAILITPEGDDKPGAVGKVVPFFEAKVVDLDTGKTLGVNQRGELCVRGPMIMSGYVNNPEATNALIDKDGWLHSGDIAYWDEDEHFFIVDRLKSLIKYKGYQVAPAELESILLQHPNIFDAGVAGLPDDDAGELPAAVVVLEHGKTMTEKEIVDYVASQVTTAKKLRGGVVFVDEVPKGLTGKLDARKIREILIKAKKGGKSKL
#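 Firefly luciferase (PKLight detection mix) with 10 uM ATP in pH 7.2 imidazole buffer (KCl, MgCl2, Tween 20, BSA). Compounds tested across a concentration series (qHTS). Luminescence read after 8 min at ambient temperature.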
# TSHR ag: activates the human thyroid stimulating hormone receptor | P16473 | Potency, µM (highest dose often 57.1 µM), for the others: top-dose activation, hits mostly activators | HEK293-CNG-TSHR cells (CNG channel as cAMP sensor), membrane potential dye, cAMP | 73,000 compounds, 0.48% hits | AID 926; active = well fitted activation curve with a large enough effect in the main read-out, with a control signal flat, not every such curve was filed as active; inconclusive = small, poorly fitted or top-dose-only effect, or a change in a side signal; inactive = no such curve, though single readings can be large or run the other way; % of control where 0% means no effect;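 also: the control signal comes from parental cells without the receptor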
#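 HEK 293 cells stably expressing TSHR and a cAMP-gated CNG channel; parental CNG-only cells as counterscreen. Cells preloaded 60 min with membrane potential dye plus 100 uM RO 20-1724, then compound 30 min; fluorescence read at 590 nm.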
# PK Bst: pyruvate kinase (B. stearothermophilus) modulation. purified pyruvate kinase, luminescence ATP production; ribose 5-phosphate activator present at AC10. 51,000 compounds, 1.2% hits. Potency, µM; in the data active = potency below about 11 µM; inconclusive = mostly about 12 µM to 25 µM;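 the screen sought inhibitors and activators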;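 also: scaled between full activation by ribose 5 phosphate and full inhibition by luteolin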
# GBA activity: modulators of human glucocerebrosidase. P04062. purified enzyme, resorufin glucoside fluorescence (screen aimed at inhibitors), 20 min. Potency, µM. 48,000 compounds, 1.1% hits; in the data active = potency below about 15 µM; inconclusive = mostly about 16 µM to 33 µM;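 also: the screen sought inhibitors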
#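 Wild-type enzyme at 0.2 nM final in 50mM citric acid/KH2PO4, 10mM sodium taurocholate, 0.01% tween-20, pH 5.9, with resorufin beta-D-glucopyranoside at 30 uM final. Compounds titrated, 20 min at RT, red fluorescence read; AC50 from titration.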
# HEK293 cAMP cs: counter-screen for TSHR agonists: cAMP increase in parental HEK293; parental HEK293 CNG cAMP sensor, membrane potential fluorescence; Potency, µM (titrated, usually from 57.1 µM), for the others: at the highest dose activation, usual class: activators; 73,000 compounds, 2.5% hits; also: % of control where 0% means no effect; nearly all actives have a fitted effect of over 55% in size
#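 Parental HEK 293 cells stably expressing a cAMP-gated CNG channel were loaded with membrane potential dye containing 100 uM RO 20-1724 for 60 min. Compound added for 30 min; depolarization read as fluorescence intensity at 590 nm.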
# An asterisk follows results filed as active; i = inactive; ? = inconclusive; nt = no result given; [ ] = remark or other dose. Unless noted, calls follow the shape of the dose curve; as a rule, active = well fitted curve in the direction sought with a large enough effect; inconclusive = small, poorly fitted or top-dose-only effect, or another doubt; inactive = no such curve, though single readings can be large; an effect the other way counts as inactive or inconclusive. Potency is read from the fitted curve at half-maximal effect.
SMILES,FLuc inh,TSHR ag,PK Bst,GBA activity,HEK293 cAMP cs
CCOc1ccc2cc(C#N)c(SCC(=O)N3CCOCC3)nc2c1,5%,6%,i,>77,10%
Cc1cc(C)c(NC(=O)C2CCCN2CCO)c(C)c1 (stereo not given),0%,0%,>57,>77,8%
COc1ncc2nc(-c3ccc(F)cc3)c(=O)n(Cc3cccs3)c2n1,1%[11.4 µM],10%,nt,nt,20%
C=CCn1c(-c2ccc(OC)cc2)nc2ccccc21,25µM*,?,nt,nt,?
Cn1c(=N)n(CC(=O)C(C)(C)C)c2ccccc21,-2%,16%,>57,13*,29%
c1cc2c(cc1-c1cnc3n1CCC3)OCCO2,-11%,?,nt,>77,20µM*
COC(=O)c1cn(NC(=O)C2CCCCC2)c(=O)c2ccccc12,1%,?,>57,>77,13µM*
CC1=C(C(=O)OCc2ccc3c(c2)OCO3)C(c2ccc(Cl)cc2)NC(=O)N1 (stereo not given),1%,32µM*,nt,nt,18%
COc1ccc(-c2noc(Cc3ccc(Cl)cc3)n2)cc1OC,1%,25µM*,nt,nt,29%
O=C(CS(=O)(=O)c1ccccc1)c1ccc2c(c1)OCCO2,13µM*,nt,i,>77,-3%
COc1cccc(C(=O)Nc2ccc(C(=O)O)cc2)c1,-11%,-3%,>57,>77,4%
CC(C)NC(=O)C1CCCN(c2nnc(-n3cccc3)s2)C1 (stereo not given),-1%,?,nt,nt,?
O=c1c(CCc2ccccc2)nc2cnc(N3CCOCC3)nc2n1C1CC1,0%[11.4 µM],0%,nt,nt,10%
CC(NC(=O)C1CCN(c2nnc(-n3cccc3)s2)CC1)C12CC3CC(CC(C3)C1)C2 (stereo not given),-27%,11%,8.2*,nt,21%
COc1ccc(-c2cc3ccccc3n2CC(O)CNC(CO)(CO)CO)cc1 (stereo not given),-1%,-7%,>11,14*,-3%
COc1ccc(C(=O)Nc2cc(OC)cc(OC)c2)cc1,4µM*,3%,nt,nt,5%
CC(C)(C)[C@@]1(O)CCN2C[C@@H]3c4ccccc4CCc4cccc(c43)[C@@H]2C1,-1%,?,nt,nt,27%
COc1ccc(C(=O)c2coc3ccc(O)c(CN4CCCC4)c23)cc1,-1%,?,nt,nt,?
CCC[C@@H]1C[C@@]1(CCC)C(NC(=O)c1ccccc1)c1cccc(Cl)c1 (stereo not given in full),nt,19%,nt,nt,22%
O=C(c1cc(-c2ccc(F)cc2)on1)N1CCCC1,13µM*,-1%,nt,>77,10%
COc1ccc(-c2cc(O)cc(O)c2)cc1,16µM*,-27%,?,>77,-1%
O=C(C1CC1c1ccccc1)N1CCN(c2cccc(Cl)c2)CC1 (stereo not given),3%,?,>57,>77,32µM*
COc1ccccc1C[C@@H](Cc1nc2ccccc2[nH]1)c1nc2ccccc2[nH]1,2%[11.4 µM],nt,nt,nt,29%
COc1ccc(OC)c(NC(=O)c2ccc(NS(=O)(=O)c3c(C)noc3C)cc2)c1,-1%,-1%,>57,?,-2%
O=C(c1cc(C(F)(F)F)cc(C(F)(F)F)c1)N1CCC2(CC1)CCN(c1ncccn1)CC2,2%[11.4 µM],-4%,nt,nt,5%
SMILES,FLuc inh,TSHR ag,PK Bst,GBA activity,HEK293 cAMP cs
N#Cc1nc(-c2ccco2)oc1N1CCN(C(c2ccccc2)c2ccccc2)CC1,2%,4µM*,>57,>77,13%
O=C(O)[C@@H]1[C@@H]2C[C@@H]3[C@@H](OC(=O)[C@@H]31)[C@H]2Br,0%[11.4 µM],-3%[11.4 µM],nt,nt,7%[11.4 µM]
O=C(c1ccco1)N1CCC(c2nc(-c3ccc(F)cc3)no2)CC1,2%,?,>57,>77,20µM*
N#Cc1cc(-c2ccccc2)oc1NC(=O)c1ccco1,25µM*,5%,nt,>77,2%
Cc1nc(-n2nnc3ccccc32)c2c3c(sc2n1)CCCC3,1%,?,>57,>77,20µM*
CC(=O)c1ccc(-c2nc3ccccc3n2C)o1,1%,18%,>57,>77,8%
COc1cccc(NS(=O)(=O)c2cn(C)c(=O)n(C)c2=O)c1,2%,2%,nt,nt,5%
c1ccc(C(Cc2nc(-c3ccncc3)no2)c2ccccc2)cc1,0%,?,>57,>77,16µM*
O=C(Cc1cccs1)N(Cc1ccco1)C1(C(=O)NC2CCCC2)CCCCC1,-1%,?,>57,>77,0.13µM*
CC1CCN(C(c2ccccc2)c2nnnn2C(C)(C)C)CC1 (stereo not given),2%,?,>57,>77,20µM*
COc1ccccc1/C=c1\sc2nc(-c3cccs3)nn2c1=O,-1%,-5%,>57,>77,-1%
CC(=O)[C@H]1CC[C@@H]2[C@]1(C)CC=C1[C@]23C=C[C@]2(C[C@H](O)CC[C@@]12C)[C@H](C(=O)O)[C@@H]3C(=O)O,4%[11.4 µM],10%[11.4 µM],nt,nt,-6%[11.4 µM]
[N-]=[N+]=Nc1ccc(C(=O)CSC[C@@H](NC(=O)CC[C@@H](N)C(=O)O)C(=O)NCC(=O)O)cc1,0%,-13%,nt,nt,19%
O=C(Nc1ccccc1)c1cccc(-c2nnc(-c3ccccc3)o2)c1,1%,?,>57,>77,32µM*
O=C(NCc1nc2ccccc2[nH]1)c1ccc(Cl)c(S(=O)(=O)N2CCCC2)c1,-3%,1%,>57,>77,3%
COC(=O)[C@@]1(Cc2ccccc2)[C@H]2c3cc(C(=O)N(C)C)n(Cc4ccsc4Br)c3C[C@H]2CN1C(=O)c1ccccc1,nt,?,nt,nt,3.2µM*
O=c1c(-c2cccs2)nc2cnc(N3CCNCC3)nc2n1Cc1cccs1,0%[11.4 µM],-9%,nt,nt,-13%
CCOC(=O)N/N=C1/C[C@@H](O)[C@@H](O)[C@@H]2[C@@H]3C(=O)N(C4CCCCC4)C(=O)[C@H]3CC[C@@H]12,1%[11.4 µM],5%[11.4 µM],nt,nt,19%[11.4 µM]
CS(=O)(=O)N(CC(N)=O)Cc1ccc(Cl)cc1,1%,2%,>57,>77,10%
O=C(Cn1nc(C(F)(F)F)c2c1CCCC2)Nc1ccc2c(c1)OCO2,2%,2%,>57,>77,10%
COCCNC(=O)C1(CC(C)C)C=CCN1C(=O)c1ccccc1 (stereo not given),nt,3%,nt,nt,11%
Cc1cc(C)c(C)c(OCc2nc(-c3cccnc3)no2)c1,6%,nt,>57,>77,29%
Clc1ccccc1-c1nc(-c2ccncc2)no1,-24%[11.4 µM],8%[11.4 µM],nt,nt,4%[11.4 µM]
CC(=NCc1ccco1)c1c(C)[nH]n(-c2nc3ccccc3s2)c1=O,2µM*,-14%,nt,>77,-4%
O=C(Nc1ccc(CCC(=O)N2CCCC2)cc1)c1ncn[nH]1,-3%,-2%,>57,>77,7%
SMILES,FLuc inh,TSHR ag,PK Bst,GBA activity,HEK293 cAMP cs
CC(C)(C)Nc1ncnc2c1cnn2-c1ccccc1,5µM*,18%,nt,nt,1%
COc1ccc(OC)c2[nH]c(=O)c(CCNC(C)=O)cc12,0%,-2%,nt,nt,12%
Nc1nnc(CCCCc2cccs2)o1,nt,?,nt,nt,0.5µM*
Cc1ncn(-c2ccccc2O)c1C,1%[11.4 µM],-3%[11.4 µM],nt,nt,-3%[11.4 µM]
Nc1cc(Cl)c([N+](=O)[O-])cc1O,nt,-4%,nt,nt,-23%
O=C(OCC(=O)c1ccccc1Br)c1ccccn1,13µM*,0%,nt,>77,-7%
O=C(CCn1c(=O)sc2ccccc21)Nc1nccs1,20µM*,-1%,nt,>77,12%

# Compound activity from PubChem BioAssay.
